“And” between values parts separate entries of the source, which are not always exact repeats. Equal entries are not always repeated. Inconclusive results are not listed. Entries that show only a call come without a potency. More than one record can exist for a structure, and the calls need not agree. The source made the active and inactive calls. Calls come from the whole dose curve; as a rule, active = well fitted inhibition curve with a large enough effect; inconclusive = small, poorly fitted or top-dose-only effect; inactive = flat fitted curve, though single readings scatter.
Target: Voltage-gated inwardly rectifying potassium channel KCNH2 (Homo sapiens) (UniProt Q12809)
Sequence (Q12809 whole entry, looked up): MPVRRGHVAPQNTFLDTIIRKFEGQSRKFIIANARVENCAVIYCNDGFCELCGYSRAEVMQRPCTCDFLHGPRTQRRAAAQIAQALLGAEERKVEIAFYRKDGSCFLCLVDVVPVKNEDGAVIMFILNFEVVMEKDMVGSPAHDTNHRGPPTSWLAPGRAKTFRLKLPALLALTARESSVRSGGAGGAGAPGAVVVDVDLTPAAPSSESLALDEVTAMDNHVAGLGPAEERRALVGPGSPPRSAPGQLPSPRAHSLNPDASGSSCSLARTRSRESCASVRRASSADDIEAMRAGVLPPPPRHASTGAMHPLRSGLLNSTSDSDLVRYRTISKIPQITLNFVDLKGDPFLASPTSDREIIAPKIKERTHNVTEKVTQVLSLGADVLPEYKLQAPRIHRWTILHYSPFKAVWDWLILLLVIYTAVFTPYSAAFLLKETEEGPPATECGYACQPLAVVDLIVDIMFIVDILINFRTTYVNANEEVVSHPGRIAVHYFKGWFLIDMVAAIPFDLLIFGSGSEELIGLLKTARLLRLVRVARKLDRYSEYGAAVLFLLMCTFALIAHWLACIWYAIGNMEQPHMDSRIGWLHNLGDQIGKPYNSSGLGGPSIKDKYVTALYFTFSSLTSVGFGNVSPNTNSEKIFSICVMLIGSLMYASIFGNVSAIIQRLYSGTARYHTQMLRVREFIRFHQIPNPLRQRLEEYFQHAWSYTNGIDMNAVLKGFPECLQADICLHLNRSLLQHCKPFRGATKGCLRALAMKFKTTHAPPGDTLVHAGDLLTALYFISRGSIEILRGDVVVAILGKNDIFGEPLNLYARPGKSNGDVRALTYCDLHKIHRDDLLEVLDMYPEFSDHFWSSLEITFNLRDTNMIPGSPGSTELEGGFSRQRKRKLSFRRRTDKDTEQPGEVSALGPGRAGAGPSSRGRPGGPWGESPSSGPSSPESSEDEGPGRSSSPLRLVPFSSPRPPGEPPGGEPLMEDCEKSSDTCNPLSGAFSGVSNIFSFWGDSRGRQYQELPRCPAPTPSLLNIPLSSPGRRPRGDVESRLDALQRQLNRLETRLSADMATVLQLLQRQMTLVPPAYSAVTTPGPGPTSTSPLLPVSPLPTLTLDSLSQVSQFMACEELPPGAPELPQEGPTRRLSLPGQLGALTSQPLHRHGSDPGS
Test: qHTS Assay for Small Molecule Inhibitors of the Human hERG Channel Activity (AID 588834);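 note: lower thallium flux fluorescence means stronger hERG block; nearly all actives have a fitted effect of over 50% in size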
Settings: U2OS BacMam hERG, FluxOR thallium flux fluorescence; series mostly up to 46.1 µM
How it was run: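 In hERG-transduced U2OS cells, dye-loaded for 1 hr at room temperature in dark, test compounds incubated 10 min at 37 °C before thallium stimulation. AC50 values derived by Hill modelling of concentration-response.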
Potency is the fitted concentration of half-maximal effect.

| SMILES | Potency |
| --- | --- |
| CC(C)NCC1CCc2cc(CO)c([N+](=O)[O-])cc2N1 (configuration not stated) | inactive |
| N[C@H](C(=O)O)[C@@H]1CC(Cl)=NO1 | inactive |
| CCCCC(=O)O[C@]1(C(=O)CO)[C@H](C)C[C@H]2[C@@H]3CCC4=CC(=O)C=C[C@]4(C)[C@@]3(F)[C@@H](O)C[C@@]21C | inactive |
| CCNC(=O)[C@@H]1CCCN1C(=O)[C@H](CCCN=C(N)N)NC(=O)[C@H](CC(C)C)NC(=O)[C@@H](Cc1c[nH]c2ccccc12)NC(=O)[C@H](Cc1ccc(O)cc1)NC(=O)[C@H](CO)NC(=O)[C@H](Cc1c[nH]c2ccccc12)NC(=O)[C@H](Cc1cnc[nH]1)NC(=O)[C@@H]1CCC(=O)N1 | 2.51 µM (active) |
| Cc1cc(C(=O)NNCc2ccccc2)no1 | inactive |
| Nc1c(N=Nc2ccc(-c3ccc(N=Nc4cc(S(=O)(=O)O)c5ccccc5c4N)cc3)cc2)cc(S(=O)(=O)O)c2ccccc12 | inactive |
| CNc1cc(OC)c(C(=O)N[C@H]2CCN(Cc3ccccc3)[C@H]2C)cc1Cl | 12.6 µM (active) |
| CCN(CC)CCOc1ccc(-c2nc3cc(Cl)ccc3s2)cc1 | 5.01 µM (active) |
| Cc1cn([C@H]2C[C@H](O)[C@@H](CO)O2)c(=O)[nH]c1=O | inactive |
| O=S(=O)(O)c1cc(O)c2c(N=Nc3ccc(Nc4ccccc4)c4c(S(=O)(=O)O)cccc34)cc(S(=O)(=O)O)cc2c1 | inactive |
| CC(C)N=c1cc2n(-c3ccc(Cl)cc3)c3ccccc3nc-2cc1Nc1ccc(Cl)cc1 | 7.08 µM (active) |
| CN1CCC(CN2c3ccccc3Sc3ccccc32)C1 (configuration not stated) | 12.6 µM (active) |
| COc1ccc2c3c1O[C@H]1C[C@@H](O)C=C[C@@]31CCN(C)C2 | inactive |
| CO[C@H]1C[C@H](O[C@H]2[C@H](C)[C@@H](O[C@@H]3O[C@H](C)C[C@H](N(C)C)[C@H]3OC(C)=O)[C@@H](C)C[C@]3(CO3)C(=O)[C@H](C)[C@@H](OC(C)=O)[C@@H](C)[C@@H](C)OC(=O)[C@@H]2C)O[C@@H](C)[C@@H]1OC(C)=O | inactive |
| O=C(O)c1cc(O)c2c(c1)[O][Bi][O]2 | inactive |
| C[C@H](CCC(=O)O)[C@H]1CC[C@H]2[C@@H]3[C@H](O)C[C@@H]4C[C@H](O)CC[C@]4(C)[C@H]3CC[C@]12C | inactive |

| SMILES | Potency |
| --- | --- |
| CC(=O)N(CC(C)C(=O)O)c1c(I)cc(I)c(N)c1I (configuration not stated) | inactive |
| CC1(C)S[C@@H]2[C@H](NC(=O)C(C(=O)O)c3ccsc3)C(=O)N2[C@H]1C(=O)O (some centres not stated) | inactive |
| CC(=O)OCC(=O)[C@@]12OC3(CCCC3)O[C@@H]1C[C@H]1[C@@H]3CCC4=CC(=O)C=C[C@]4(C)[C@@]3(F)[C@@H](O)C[C@@]12C | inactive |
| C/C1=C2N=C(/C=C3N=C(/C(C)=C4\[N-][C@@](C)([C@@H]5N=C1[C@](C)(CCC(=O)NCC(C)OP(=O)(O)O[C@H]1[C@@H](O)[C@@H](n6cnc7cc(C)c(C)cc76)O[C@@H]1CO)[C@H]5CC(N)=O)[C@@](C)(CC(N)=O)[C@@H]4CCC(N)=O)[C@@](C)(CC(N)=O)[C@@H]\3CCC(N)=O)C(C)(C)[C@@H]/2CCC(N)=O.CC(=O)O.[Co] (some centres not stated) | inactive |
| CO/N=C(\C(=O)N[C@@H]1C(=O)N2C(C(=O)O)=C(CSc3cnns3)CS[C@H]12)c1csc(N)n1 | inactive |
| CC(Cc1ccc(O)c(O)c1)C(C)Cc1ccc(O)c(O)c1 (configuration not stated) | inactive |
| CN1Cc2c(N)cccc2C(c2ccccc2)C1 (configuration not stated) | inactive and 12.6 µM (active) |
| Cc1c(C)c2c(c(C)c1O)CC[C@@](C)(CCC[C@@H](C)CCC[C@@H](C)CCCC(C)C)O2 | inactive |
| C=C1CC[C@@H]2[C@](C)(CO)[C@H](O)CC[C@@]2(C)[C@@H]1C/C=C1/C(=O)OC[C@H]1O | inactive |
| CCOc1ccc(N=Nc2ccc(N)cc2N)cc1 | inactive |
| CC(Oc1ccccc1)C(=O)N[C@@H]1C(=O)N2[C@@H]1SC(C)(C)[C@@H]2C(=O)O (some centres not stated) | inactive |
| C=C1C(=CC=C2CCC[C@@]3(C)[C@@H]2CC[C@H]3[C@H](C)CCCC(C)C)C[C@@H](O)C[C@@H]1O | inactive |
| CC[N+](C)(C)Cc1ccccc1Br | inactive |
| O=C1CSC2(CCN(CCCN3c4ccccc4Sc4ccc(Cl)cc43)CC2)N1 | 7.08 µM (active) |
| CC[C@@]1(O)C(=O)OCc2c1cc1n(c2=O)Cc2cc3c([N+](=O)[O-])cccc3nc2-1 | inactive |
| O=C(O)c1cc(=O)c2c3nc4ccccc4oc-3cc(=O)c2[nH]1 | inactive |

From PubChem BioAssay (NCATS)
